Data on nine compounds can be found in PubChem BioAssay (EPA / NIEHS).

Where “and” joins values, the source holds several entries; their conditions need not be identical. Equal values may be shown once. Results filed as inconclusive are left out. The source holds several records for some structures; these can differ, active in one and inactive in another. Calls of active or inactive are those of the source. How the source made its calls, unless noted: active means hit-call score of the fitted dose curve at least 0.9, where 1 is the maximum; inactive means score below 0.9.

The subject of assay [1] is SRY-box transcription factor 2 (SOX2) Protein Expression, Deisenroth Lab, SOX2 (gene 6657). Put plainly: CCTE_Deisenroth_DEVTOX-GLR_Endo_SOX2: CCTE's DevTox GLR-Endo Assay Evaluation of SRY-box transcription factor 2 (SOX2) Protein Expression, Deisenroth Lab (AID 2284412; active means hit-call score of the fitted dose curve at least 0.9, where 1 is the maximum). In short, it runs like this: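 RUES2-GLR human pluripotent cells were seeded 24 h, then differentiated 48 h with two chemical exposures 24 h apart. Cells were fixed, nuclei stained and imaged by high-content microscopy. Endpoint is %SOX2+ cells over cell count, minus 0.2% DMSO control; 10-point series 1 nM–200 uM.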

Assay [2] has as its system SRY-box transcription factor 17 (SOX17) Protein Expression, Deisenroth Lab, SOX17 (gene 64321). Put plainly: CCTE_Deisenroth_DEVTOX-GLR_Endo_SOX17: CCTE's DevTox GLR-Endo Assay Evaluation of SRY-box transcription factor 17 (SOX17) Protein Expression, Deisenroth Lab (AID 2284413). The essentials:
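RUES2-GLR human pluripotent cells were differentiated toward endoderm for 48 h and received two compound doses 24 h apart (1 nM - 200 uM, 10 points). High-content imaging of fixed cells gave the percent SOX17+ cells per cell count, expressed as percent change versus 0.2% DMSO.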

A short description of assay [3]: CCTE_Padilla_ZF_Score.Craniofacial: CCTE's 144 Hour Post-fertilization zebrafish Assay Score for Craniofacial Malformation, Padilla Lab (AID 2284405). The essentials:
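Wild-type zebrafish embryos (with chorions), one per well in 10% Hanks', were dosed at 6–8 hpf in sealed plates and kept at 26C. They were rinsed at 5 dpf. At 6 dpf two blinded assessors scored craniofacial malformations by brightfield stereomicroscopy.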

Assay [4] in a line: CCTE_Padilla_ZF_Score.Edema: CCTE's 144 Hour Post-fertilization zebrafish Assay Score for Edema Malformation, Padilla Lab (AID 2284406). The essentials: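 Wild-type zebrafish embryos, one per well in Hanks' solution, dosed at 6-8 hpf, sealed and reared at 26C on a 14:10 h cycle; rinsed on 5 dpf. At 6 dpf, blinded assessors scored edema by stereomicroscopy.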
Assay [5] in a line: CCTE_Padilla_ZF_Score.Spine: CCTE's 144 Hour Post-fertilization zebrafish Assay Score for Spine Malformation, Padilla Lab (AID 2284407). The essentials:
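Wild-type zebrafish embryos, one per well in Hanks' solution, dosed at 6–8 hpf in sealed plates at 26C, 14:10 h light:dark; rinsed at 5 dpf. Two blinded assessors scored spinal defects by stereomicroscopy at 6 dpf; fitted versus DMSO.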

Assay [6] is described as follows: CCTE_Padilla_ZF_Score.Swim_bladder: CCTE's 144 Hour Post-fertilization zebrafish Assay Score for Swim Bladder Malformation, Padilla Lab (AID 2284408). In short, it runs like this: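 Wild-type zebrafish embryos, one per well in 10% Hanks', dosed at 6–8 hpf, sealed, reared at 26C and rinsed at 5 dpf. Blinded assessors scored uninflated swim bladder by stereomicroscopy at 6 dpf, relative to DMSO.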

Assay [7] can be described thus: CCTE_Padilla_ZF_Score.Position: CCTE's 144 Hour Post-fertilization zebrafish Assay Score for Position, Padilla Lab (AID 2284409). The essentials: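 Wild-type zebrafish embryos (with chorions) exposed singly from 6–8 hpf in sealed wells of Hanks' solution at 26C, rinsed at 5 dpf. At 6 dpf, blinded assessors scored abnormal water-column position by brightfield stereomicroscopy, relative to DMSO.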

Assay [8] in a line: CCTE_Padilla_ZF_Score.Living: CCTE's 144 Hour Post-fertilization zebrafish Assay Score for Viability, Padilla Lab (AID 2284410).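 Further: larval death at 6 dpf judged by absent heartbeat or coagulation.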 In short, it runs like this:
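Wild-type zebrafish embryos were exposed singly from 6–8 hpf in sealed wells of Hanks' solution at 26C, then rinsed at 5 dpf. At 6 dpf, blinded assessors scored mortality (no heartbeat or coagulation) by stereomicroscopy, fitted against DMSO.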

Assay [9] can be described thus: CCTE_Padilla_ZF_Score.General: CCTE's 144 Hour Post-fertilization zebrafish Assay Score for General Malformation, Padilla Lab (AID 2284411). In short, it runs like this: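 Wild-type zebrafish embryos were plated singly at 6-8 hpf in 10% Hanks' and exposed in sealed wells at 26C until rinsed on 5 dpf. At 6 dpf two blinded assessors scored mortality, hatching and malformations by stereomicroscopy; gain-of-signal versus DMSO.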

Assay [10] can be described thus: CCTE_Padilla_ZF_Score.Tail: CCTE's 144 Hour Post-fertilization zebrafish Assay Score for Tail Malformation, Padilla Lab (AID 2284414). The essentials:
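Wild-type zebrafish embryos, one per well in 200 uL 10% Hanks', dosed at 6-8 hpf, sealed, and kept at 26 C on a 14:10 h light cycle. Chemical was rinsed out at 5 dpf. Blinded brightfield scoring of tail defects followed at 6 dpf.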

Assay [11] is described as follows: CCTE_Padilla_ZF_Score.Blood_pooling: CCTE's 144 Hour Post-fertilization zebrafish Assay Score for Blood Pooling, Padilla Lab (AID 2284415). In short, it runs like this: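 Wild-type outbred zebrafish embryos, one per well in 10% Hanks', exposed from 6–8 hpf in sealed plates at 26C on 14:10 h light:dark, rinsed at 5 dpf. Blinded stereomicroscope scoring of blood pooling at 6 dpf; gain-of-signal versus DMSO.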

A short description of assay [12]: Tanguay_ZF_120hpf_MO24: Oregon State University Tanguay Lab 24 Hour Post-fertilization zebrafish Assay for Mortality (AID 2284389). The essentials: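 Dechorionated wild-type zebrafish embryos, 1 per well, statically exposed from 6 hpf at 28C, 0.64% DMSO final. Mortality scored as binary present/absent at 24 hpf by brightfield microscopy, relative to DMSO.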
Assay [13] can be described thus: Tanguay_ZF_120hpf_DP24: Oregon State University Tanguay Lab 24 Hour Post-fertilization zebrafish Assay for Delayed Development (AID 2284390). The essentials: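 Dechorionated 5D wild-type zebrafish embryos exposed statically from 6 hpf, one per well, 0.64% DMSO final, 28 C, sealed and dark. Developmental progression scored at 24 hpf by brightfield as binary present/absent; dead embryos excluded.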

Assay [14] is described as follows: Tanguay_ZF_120hpf_CRAN: Oregon State University Tanguay Lab 120 Hour Post-fertilization zebrafish Assay for Craniofacial Malformation (AID 2284397). The essentials: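 Dechorionated Tropical 5D wild-type zebrafish embryos, one per well, were statically exposed from 6 to 120 hpf at 28C in 0.64% DMSO, with 5uM trimethyltin chloride as positive control. Craniofacial malformation was scored present/absent by brightfield microscopy, relative to DMSO.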

Assay [15] is described as follows: Tanguay_ZF_120hpf_AXIS: Oregon State University Tanguay Lab 120 Hour Post-fertilization zebrafish Assay for Axial Malformation (AID 2284398). The essentials:
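Dechorionated 5D wild-type zebrafish embryos exposed statically, one per well, from 6 to 120 hpf at 28C, 0.64% DMSO. Axial malformation scored as present/absent by brightfield microscopy at 120 hpf; dead embryos not scored.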

Assay [16] is described as follows: Tanguay_ZF_120hpf_MORT: Oregon State University Tanguay Lab 120 Hour Post-fertilization zebrafish Assay for Mortality (AID 2284399). The essentials: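 Dechorionated wild-type Tropical 5D zebrafish embryos, one per well from 6 hpf, static exposure to 120 hpf at 28C in sealed dark plates, 0.64% DMSO final. Mortality scored as binary by brightfield at 24 and 120 hpf.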

Assay [17] in a line: Tanguay_ZF_120hpf_EDEM: Oregon State University Tanguay Lab 120 Hour Post-fertilization zebrafish Assay for Edema Malformation (AID 2284400). The essentials:
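Dechorionated Tropical 5D wild-type embryos, one per well, statically exposed from 6 to 120 hpf at 28C in 0.64% DMSO. Edema scored present/absent by brightfield microscopy at 120 hpf; dead embryos not scored; fit versus DMSO.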

Assay [18] is described as follows: Tanguay_ZF_120hpf_BRN: Oregon State University Tanguay Lab 120 Hour Post-fertilization zebrafish Assay for Brain Region Malformation (AID 2284402). The essentials: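 Dechorionated wild-type Tropical 5D zebrafish embryos exposed statically from 6 to 120 hpf at 28C, one per well, 0.64% DMSO final. Brain malformation scored at 120 hpf by brightfield as present/absent; dead embryos not scored.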

The nature of assay [19]: Tanguay_ZF_120hpf_TCHR: Oregon State University Tanguay Lab 120 Hour Post-fertilization zebrafish Assay for Touch Responsive (AID 2284403). The essentials:
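Dechorionated Tropical 5D wild-type zebrafish embryos, one per well from 6 hpf, were statically exposed to 120 hpf at 28 °C (0.64% DMSO). Touch response was scored present/absent at 120 hpf and not scored in dead larvae.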

Assay [20] is described as follows: Tanguay_ZF_120hpf_ANY: Oregon State University Tanguay Lab 120 Hour Post-fertilization zebrafish Assay for Any Mortality and Malformation (AID 2284404). The essentials: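 Dechorionated Tropical 5D wild-type embryos, one per well from 6 hpf, static exposure in sealed, dark plates at 28C until 120 hpf, 0.64% DMSO final. Brightfield scoring of mortality and malformations as binary presence/absence, pooling 13 morphology endpoints.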

With `CC1=C(/C=C/C(C)=C/C=C/C(C)=C/C(=O)O)C(C)(C)CCC1`, the figures for the AC50 in assay [1] and in assay [2] were 16 µM (active) and 0.102 µM (active), respectively.
For the compound `C[C@@H]1C[C@H]2[C@@H]3CCC4=CC(=O)C=C[C@]4(C)[C@@]3(F)[C@@H](O)C[C@]2(C)[C@@]1(O)C(=O)COP(=O)(O)O`, the compound was called inactive in assay [1] and in [2].
Consider `NCC(F)(F)C(F)(F)C(F)(F)C(F)(F)C(F)(F)C(F)(F)C(F)(F)F`, for which the compound was called inactive in assay [3], in assay [4], in assay [5], in assay [6], in [7] and in [8]. Besides, the outcome in assay [9], in [10] and in assay [11] was inactive.
For the compound `C=C(C)C(=O)OCCC(F)(F)C(F)(F)C(F)(F)C(F)(F)C(F)(F)C(F)(F)F`, the compound was called inactive in assay [12], in [13], in assay [14], in [15], in assay [16] and in assay [17]. Moreover, the outcome in assay [18], in assay [19], in assay [20], in assay [3], in assay [4] and in assay [5] was inactive. Further, the compound was classed as inactive in assay [6], in [7], in assay [8], in assay [9], in assay [10] and in assay [11].
In the case of `OCCC(F)(F)C(F)(F)C(F)(F)C(F)(F)C(F)(F)C(F)(F)C(F)(F)C(F)(F)F`, the compound was classed as inactive in assay [12], in assay [13], in assay [14], in assay [15], in assay [16] and in [17]. For the same compound, the outcome in [18], in assay [19], in assay [20], in assay [3], in assay [4] and in assay [5] was inactive. The compound was classed as inactive in assay [6], in assay [7], in assay [10] and in [11]. In addition, the AC50 in [8] is 78.3 µM (active); in assay [9], 88.8 µM (active).
Regarding `CC(O)CO` (stereo not given), the compound was called inactive in assay [2].
Turning to `CCCCCCCCCCCCCC[N+](C)(C)C`, in [9], the compound was called inactive.
For the compound `FC(F)(I)C(F)(F)C(F)(F)C(F)(F)C(F)(F)C(F)(F)I`, the concentration at half-maximal activity (AC50) is 34.5 µM (active) and 26.6 µM (active) in [3]; 19.1 µM (active) and 5.34 µM (active) in [4]; 6.93 µM (active) in [5]; 10.9 µM (active) and 8.3 µM (active) in [6]; 28 µM (active) and 4 µM (active) in assay [7]; 88.8 µM (active) in assay [8]. The half-maximal activity concentration (AC50) was 15.6 µM (active) and 5.69 µM (active) in assay [9]; 28.6 µM (active) and 3 µM (active) in assay [11]. Besides, the outcome in [5], in assay [8] and in assay [10] was inactive.
Take `OCCC(F)(F)C(F)(F)C(F)(F)C(F)(F)C(F)(F)C(F)(F)F`: the outcome in assay [12], in assay [13], in assay [14], in [15], in assay [16] and in assay [17] was inactive. Moreover, the result in assay [18], in assay [19], in [20], in [5], in assay [7] and in [8] was inactive. In addition, the result in assay [10] and in [11] was inactive. Further, the AC50 in assay [3] is 30.1 µM (active); in [4] it was 16.5 µM (active); in assay [6] it was 52.7 µM (active); in assay [9], 2.19 µM (active).

Broadly, the AC50 is the midpoint of the concentration-response curve, whichever way the signal moves.
